In PubChem BioAssay (NCI) one finds growth data, which are given here for 16 compounds.

Compounds without any hit were thinned out: in the full panel of roughly 83,000, 20% have a hit.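 How to read the values: 0–100, growth inhibition (40 = 60% inhibited); 0, no net growth; -100 to 0, cell death (-40 = 40% of starting cells died; -100 = all dead).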 Unmarked numbers belong to inactive results. Activity calls are given as the source filed them. How the source made its calls: active means growth percent below 10; inactive means the rest.

Common to all, as to assay: NCI-60 one-dose screen, 48 h (100 = growth as untreated, 0 = no growth, -100 = all killed)
What all share (settings): 10 µM unless noted

In assay [1] the test system is T-47D breast.
Assay [2] deals with BT-549 breast.
Assay [3] deals with MDA-MB-435 melanoma.
The subject of assay [4] is SW-620 colon.
The test system of assay [5] is MCF7 breast.
The test system of assay [6] is HCT-116 colon.
Assay [7] relates to KM12 colon.
In assay [8] the test system is HCC-2998 colon.

On to `CC(=O)c1cc(C(=O)c2ccc3c(c2)Sc2ccccc2N3)n2ccccc12`, for which the growth in assay [1] was 43%; in assay [2], 45.8%; in assay [3] it was -9.84% (active); in assay [4], 23.9%; in assay [5], 24.7%; in assay [6], 0.708% (active). For the same compound, the growth in assay [7] is 9.91% (active).
With `COc1cc2c(cc1O)CC[C@@H]1[C@@H]2CC[C@]2(C)[C@@H](OCCN(C)C)CC[C@@H]12`, the growth in assay [1] is 58.3%; in assay [2], 43.5%; in assay [3] it was -56.8% (active); in assay [4] it was 13.1%; in assay [5], 37.1%; in assay [6] it was 7.27% (active). Moreover, in assay [7], the growth was 24.2%.
On to `Cc1nc(Nc2ccc(F)c(Cl)c2)sc1C(=O)O`, for which the growth is 6.86% (active) in assay [1]; -0.289% (active) in assay [2]; 20.4% in assay [3]; 24.8% in assay [4]; 11.9% in assay [5]; 8.02% (active) in assay [6]. Also, the growth in assay [7] was -3.33% (active).
For `COc1ccc(CN2c3ccccc3Sc3ccccc32)c(C(F)(F)F)c1`, the growth in assay [1] was 25.9%; in assay [2] it was 53.5%; in assay [3], -33.6% (active); in assay [4], 25.8%; in assay [5], 24.5%; in assay [6] it was 7.74% (active). Also, the growth in assay [7] was 20%.
With `COc1ccc(C(=S)N2CCN(c3cccc(Cl)c3)CC2)cc1`, the growth in assay [1] is 89.9%; in assay [2], 90.8%; in assay [3], 106%; in assay [4], 101%; in assay [5] it was 111%; in assay [6], 89.2%. The growth in assay [7] was 104%.
Regarding `Cc1ccc(O)c(N2C(=NCc3ccco3)NS(=O)(=O)c3cnccc32)c1`, the growth is 110% in assay [1]; 101% in assay [2]; 91.8% in assay [3]; 111% in assay [4]; 101% in assay [5]; 99% in assay [6]. The growth in assay [7] is 112%.
As for `Fc1ccc2[nH]cc(SSc3c[nH]c4ccc(F)cc34)c2c1`, the growth is 27.5% in assay [1]; 39.6% in assay [2]; 46.2% in assay [3]; 91.2% in assay [4]; 32.2% in assay [5]; 25.3% in assay [6]. Besides, in assay [7], the growth was 24.3%.
Regarding `CC/C=C\C[C@H](O)C/C=C1/C(=O)C=C[C@@]1(C)C/C=C\CCCC(=O)OC`, the growth in assay [1] is 98.2%; in assay [2] it was 104%; in assay [3], 106%; in assay [4], 114%; in assay [5], 92.8%; in assay [6] it was 94%. In addition, the growth in assay [7] is 102%.
As for `COc1ccc(C(=O)COc2ccc(/C=C3\Oc4ccc(OC)cc4C3=O)cc2)cc1`, the growth is 103% in assay [1]; 99.2% in assay [2]; 115% in assay [3]; 95.9% in assay [4]; 110% in assay [5]; 84.9% in assay [6]. Also, the growth in assay [7] was 94%.
Consider `CC/C=C\C/C=C\C[C@H]1C/C=C2/C(=O)C=C[C@@H]2C/C=C\CCC(=O)O1`, for which the growth in assay [1] is 23.4%; in assay [2], -3.33% (active); in assay [3], 0.314% (active); in assay [4] it was 8.89% (active); in assay [5], 26.1%; in assay [6], -48.7% (active). In addition, in assay [7], the growth is -27.8% (active).
Turning to `CCCSc1ccc2nc(NC(=O)OC)[nH]c2c1`, the growth is 57.4% in assay [1]; 45.5% in assay [2]; -51% (active) in assay [3]; 24% in assay [4]; 15.5% in assay [6]; -4.45% (active) in assay [8]. Further, the growth in assay [7] was 14%.
`CSc1ccc(-c2ccccc(=O)c2O)cc1`: the growth in assay [1] is 27%; in assay [2], 29.7%; in assay [4], 29.2%; in assay [5], 15.8%; in assay [6], 20%; in assay [8] it was 44%. The growth in assay [7] was 23.1%.
In the case of `CC1=CC(=NN=c2cc(C)n([O-])c(C)c2)C=C(C)[N+]1=O`, the growth was 43.9% in assay [1]; 75.1% in assay [2]; 101% in assay [4]; 19.3% in assay [5]; 83.1% in assay [6]; 63.2% in assay [8].
As for `CC[C@@H]1O[C@H](O[C@@H](c2cnc[nH]2)[C@H](NC(=O)c2nc([C@H](CC(N)=O)NC[C@@H](N)C(N)=O)nc(N)c2C)C(=O)N[C@H](C)[C@H](O)[C@H](C)C(=O)N[C@@H](C(=O)NCCc2nc(-c3nc(C(=O)NCCCCN=C(N)N)cs3)cs2)[C@@H](C)O)[C@H](O[C@@H]2O[C@H](CO)[C@H](O)[C@H](OC(N)=O)[C@@H]2O)[C@H](C)[C@@H]1C`, the growth was 57.4% in assay [1]; 78.3% in assay [2]; 81.9% in assay [3]; 68.1% in assay [4]; 37% in assay [6]; 69.7% in assay [8]. Besides, in assay [7], the growth was 57.9%.
Regarding `O=C(CCCCC(=O)N/N=C\c1ccccc1O)N/N=C\c1ccccc1O`, the growth in assay [1] is 35.5%; in assay [2], 38.4%; in assay [4], 34.2%; in assay [5], 27.5%; in assay [6] it was 25.5%; in assay [8] it was 21.4%. Further, the growth in assay [7] was 33.6%.
As to `COc1cccc2c1C(=O)c1c(O)c3c(c(O)c1C2=O)C[C@](O)(C(=O)CO)C[C@H]3O[C@@H]1C[C@@H](NC(=O)CCCN(C)C2(c3ccc(F)cc3)CC3CCC2C3)[C@H](O)[C@@H](C)O1` (stereo partly specified), the growth is 81.2% in assay [1]; 58.6% in assay [2]; -88.3% (active) in assay [3]; -78.5% (active) in assay [4]; -59% (active) in assay [5]; -90.1% (active) in assay [6]. In assay [7], the growth was -77.8% (active).
